In PubChem BioAssay (Tox21):
Inconclusive results are not listed. Entries that show only a call come without a potency. Unmarked numbers belong to inactive results. Activity calls are given as the source filed them. Calls come from the whole dose curve.

Assay: p53 small molecule agonists, cell-based qHTS assay with rat liver microsomes: qHTS cell viability counter screen (AID 1963580); note: nearly all actives have a fitted effect of over 45% in size
How it was run: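 After the beta-lactamase ratio was read, CellTiter-Glo was added to the same wells and luminescence measured at 30 min; cells had been treated 16 h at 37 C with compounds, rat liver microsomes and NADPH (0.5 mg/mL final each).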
Potency is the fitted concentration of half-maximal effect.

Compound	Potency	activity change, negative = cytotoxicity
CCCCC1=NC2(CCCC2)C(=O)N1Cc1ccc(-c2ccccc2-c2nn[nH]n2)cc1	inactive	–
Cc1cccc(Nc2ccncc2S(=O)(=O)NC(=O)NC(C)C)c1	inactive	–
S=C1NC=NC2N=CNC12 (stereo not given)	inactive	–
CCN1CCCC1CNC(=O)c1cc(S(N)(=O)=O)ccc1OC (stereo not given)	inactive	–
CC(=O)OC(C)=O	inactive	–
C=Cc1ccccc1	inactive	–
O=C(NS(=O)(=O)/C=C/c1ccccc1)c1ccc(F)cc1Cl	inactive	–
O[C@@H](CNC[C@H](O)[C@H]1CCc2cc(F)ccc2O1)[C@@H]1CCc2cc(F)ccc2O1	inactive	–
Nc1ccn([C@@H]2O[C@H](CO)[C@@H](O)C2(F)F)c(=O)n1	inactive	–
CCCCCN(CCCCC)C(=O)C(CCC(=O)O)NC(=O)c1ccc(Cl)c(Cl)c1 (stereo not given)	inactive	–
Cc1cc(Br)ccc1NC(=O)CCl	inactive	–
O=C1CC2(CCCC2)CC(=O)N1CCNCC1COc2ccccc2O1 (stereo not given)	inactive	–
O=C1C(=O)c2ccccc2C(O)=C1C1CCC(c2ccc(Cl)cc2)CC1 (stereo not given)	inactive	–
O[C@@H](COc1cccc2ncccc12)CN1CCN(C2c3ccccc3[C@@H]3[C@H](c4ccccc42)C3(F)F)CC1 (stereo not given in full)	inactive	–
CCn1c2ccccc2c2cc([N+](=O)[O-])ccc21	inactive	–
CCCCCCCCCCCCc1ccc(O)cc1	40.8 µM (active)	–
CC(CC1c2ccccc2CCc2ccccc21)CN(C)C (stereo not given)	inactive	–
CNc1ccc(O)cc1	inactive	–
CC1=C(/C=C/C(C)=C/C=C/C(C)=C\C(=O)O)C(C)(C)CCC1	inactive	–
N#Cc1cc2ccccc2c2ccccc12	inactive	–
CC(Cl)C(Cl)Cl (stereo not given)	inactive	–
CN1CCN(CCCN2c3ccccc3Sc3ccc(C(F)(F)F)cc32)CC1	inactive	–
O=C(O)Cc1sc(-c2ccccc2)nc1-c1ccc(Cl)cc1	inactive	–
CC(CCc1ccccc1)NCC(O)c1ccc(O)c(C(N)=O)c1 (stereo not given)	inactive	–
Nc1c(N=Nc2ccc(-c3ccc(N=Nc4cc(S(=O)(=O)O)c5ccccc5c4N)cc3)cc2)cc(S(=O)(=O)O)c2ccccc12	inactive	–
CN(C)CCCN1c2ccccc2Sc2ccccc21	inactive	–
O=C(Nc1ccc(Cl)c(Cl)c1)C1CC1	inactive	–
COCC(=O)Nc1c(I)c(C(=O)NCC(O)CO)c(I)c(C(=O)N(C)CC(O)CO)c1I (stereo not given)	inactive	–
C[C@@H]1CC[C@@]2(OC1)O[C@H]1C[C@H]3[C@@H]4CC[C@H]5C[C@@H](O)CC[C@]5(C)[C@H]4CC(=O)[C@]3(C)[C@H]1[C@@H]2C	–	5.02% [at 5.99 µM]
C=C(C)C(=O)OCCOCC	inactive	–
